PubChem BioAssay
Entries with a potency or affinity are not part of this list. Inconclusive results are not listed. Activity calls are given as the source filed them.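 The calls were made as follows: active = signal-lowering compounds whose fitted half-maximal concentration is at or below twice the top tested dose in every run; inconclusive = runs disagree, flat 30 to 70% inhibition, or poor curve fit; inactive = the rest.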

Experiment: CMV-driven luciferase expression suppression in HEK293 – cell-based, luminescence, dry powder, counter-screen for Pax8 inhibitor project, dose response (AID 743020);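 also: HEK293 cells stably expressing the CMV luciferase reporter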
Settings: HEK293 CMV-luciferase reporter, SteadyGlo luminescence, 24 h; series mostly up to 35 µM
In the case of `CC(C)NC(=O)N1Cc2cc(C(=O)NCC(F)(F)F)nc(-c3cccc(-c4cc5ccccc5o4)c3)c2[C@H]1CCO`, the outcome is reported as “inactive”. In the case of `C[C@@H]1CN([C@@H](C)CO)C(=O)c2cc(NC(=O)Nc3cccc4ccccc34)ccc2O[C@@H]1CN(C)Cc1ccc2c(c1)OCO2`, the outcome is reported as “inactive”. In the case of `C[C@@H]1CN([C@H](C)CO)C(=O)c2cc(NS(=O)(=O)c3ccc(F)cc3)ccc2O[C@@H](C)CCCCO[C@H]1CN(C)Cc1ccccc1`, the outcome is reported as “inactive”. In the case of `N#C[C@H]1[C@H](c2ccc(C#CC3CCCCC3)cc2)[C@H](CO)N1C(=O)Nc1ccc(F)cc1`, the outcome is reported as “inactive”. With `N#Cc1cccc(-c2ccc3c(c2)[C@@H]2[C@@H](CCN2S(=O)(=O)c2ccc(F)cc2)[C@@H](CO)N3)c1` the outcome was “inactive”. For `CCCN(C)C[C@H]1OCCCC[C@@H](C)Oc2ccc(NC(=O)c3ccccc3)cc2C(=O)N([C@H](C)CO)C[C@H]1C`, the outcome was “inactive”. With `C[C@H]1CCCCO[C@H](CN(C)S(=O)(=O)c2ccc(Cl)cc2)[C@@H](C)CN([C@@H](C)CO)C(=O)c2cc(NS(=O)(=O)c3ccc(F)cc3)ccc2O1` the outcome was “inactive”. With `C[C@@H]1CCCCO[C@@H](CN(C)Cc2ccc(Cl)c(Cl)c2)[C@H](C)CN([C@@H](C)CO)C(=O)c2cc(NC(=O)Nc3ccccc3)ccc2O1` the outcome was “inactive”. In the case of `C[C@@H]1CN([C@H](C)CO)C(=O)c2cc(NS(=O)(=O)c3ccc(Cl)cc3)ccc2O[C@@H](C)CCCCO[C@H]1CN(C)C(=O)C1CCCCC1`, the outcome is reported as “inactive”. In the case of `C[C@H]1CCCCO[C@@H](CN(C)S(=O)(=O)c2cccs2)[C@@H](C)CN([C@@H](C)CO)C(=O)c2cc(NS(=O)(=O)c3ccc(Cl)cc3)ccc2O1`, the outcome is reported as “inactive”. With `C[C@@H]1CN([C@H](C)CO)C(=O)c2cc(NC(=O)Nc3ccc(F)cc3)ccc2O[C@@H](C)CCCCO[C@H]1CN(C)S(=O)(=O)c1ccc(F)cc1` the outcome was “inactive”. In the case of `C[C@H](CO)N1C[C@H](C)[C@@H](CN(C)Cc2ccc(Cl)c(Cl)c2)OCCCC[C@H](C)Oc2ccc(NC(=O)Nc3ccc(C(F)(F)F)cc3)cc2C1=O`, the outcome is reported as “inactive”. For `CC(C)CC#Cc1ccc([C@@H]2[C@@H](CO)N3CCCCN(S(=O)(=O)c4ccc(F)cc4)C[C@H]23)cc1`, the outcome was “inactive”. With `Cc1noc(C)c1S(=O)(=O)Nc1ccc2c(c1)C(=O)N([C@@H](C)CO)C[C@H](C)[C@H](CN(C)C(=O)Nc1ccc(C(F)(F)F)cc1)OCCCC[C@H](C)O2` the outcome was “inactive”. In the case of `COc1cccc(S(=O)(=O)N2CC[C@@H]3[C@H](CO)Nc4ccc(C5=CCCCC5)cc4[C@@H]32)c1`, the outcome is reported as “inactive”. With `Cc1noc(C)c1S(=O)(=O)N(C)C[C@H]1OCCCC[C@@H](C)Oc2ccc(NS(=O)(=O)c3ccc(Cl)cc3)cc2C(=O)N([C@@H](C)CO)C[C@H]1C` the outcome was “inactive”. With `Cc1ccc(S(=O)(=O)N(C)C[C@@H]2OCCCC[C@H](C)Oc3ccc(NS(=O)(=O)c4ccc(Cl)cc4)cc3C(=O)N([C@H](C)CO)C[C@H]2C)cc1` the outcome was “inactive”. For `C[C@@H]1CN([C@H](C)CO)C(=O)c2cc(NS(=O)(=O)c3ccc(F)cc3)ccc2O[C@@H](C)CCCCO[C@@H]1CN(C)CC1CCCCC1`, the outcome was “inactive”. In the case of `C[C@@H]1CN([C@H](C)CO)C(=O)c2c(c3ccccc3n2C)-c2ccccc2CO[C@H]1CN(C)S(=O)(=O)c1cccc(F)c1`, the outcome is reported as “inactive”. With `C[C@@H]1CN([C@@H](C)CO)C(=O)Cc2cc(NC(=O)Nc3ccc(C(F)(F)F)cc3)ccc2O[C@H]1CN(C)S(=O)(=O)c1ccc(F)cc1` the outcome was “inactive”. With `O=C(Nc1ccc(F)cc1)N1CCCCN2[C@@H](CO)[C@@H](c3ccc(-c4cccc(F)c4)cc3)[C@@H]2C1` the outcome was “inactive”. In the case of `O=C(CN1C(=O)c2ccccc2S1(=O)=O)c1ccccc1Cl`, the outcome is reported as “inactive”. With `C[C@H](CO)N1C[C@H](C)[C@H](CN(C)Cc2ccc(Cl)c(Cl)c2)OCCCC[C@H](C)Oc2ccc(NC(=O)Nc3ccccc3)cc2C1=O` the outcome was “inactive”. For `C[C@@H]1CN([C@@H](C)CO)C(=O)c2cccc(NC(=O)c3ccncc3)c2O[C@@H]1CN(C)S(=O)(=O)c1cccs1`, the outcome was “inactive”. With `CCSCCc1nnc(NC(=O)Nc2cccc(C(F)(F)F)c2)s1` the outcome was “inactive”. In the case of `Cc1cccc(S(=O)(=O)N2C[C@@H](O)COC[C@@H]3O[C@@H](CC(=O)Nc4ccc(-c5ccccc5)cc4)CC[C@H]32)c1`, the outcome is reported as “inactive”. In the case of `C[C@@H]1CCCCO[C@H](CN(C)C)[C@H](C)CN([C@H](C)CO)C(=O)c2cc(NC(=O)Nc3cccc4ccccc34)ccc2O1`, the outcome is reported as “inactive”. In the case of `COc1ccc(S(=O)(=O)Nc2ccc3c(c2)CC(=O)N([C@H](C)CO)C[C@H](C)[C@@H](CN(C)Cc2ccc(-c4ccccc4)cc2)O3)cc1`, the outcome is reported as “inactive”. For `C[C@H]1CCCCO[C@@H](CN(C)C(=O)Nc2ccc(C(F)(F)F)cc2)[C@@H](C)CN([C@@H](C)CO)C(=O)c2cc(NS(=O)(=O)c3cn(C)cn3)ccc2O1`, the outcome was “inactive”. In the case of `Cc1ccc(S(=O)(=O)Nc2ccc3c(c2)C(=O)N([C@@H](C)CO)C[C@@H](C)[C@H](CN(C)S(=O)(=O)c2ccc(Cl)cc2)OCCCC[C@@H](C)O3)cc1`, the outcome is reported as “inactive”. With `Cc1ccc(S(=O)(=O)Nc2ccc3c(c2)C(=O)N([C@H](C)CO)C[C@H](C)[C@@H](CN(C)S(=O)(=O)c2cccs2)OCCCC[C@H](C)O3)cc1` the outcome was “inactive”. In the case of `C[C@H](CO)N1C[C@H](C)[C@@H](CN(C)Cc2ccc(Cl)c(Cl)c2)OCCCC[C@H](C)Oc2ccc(NS(=O)(=O)c3ccccc3)cc2C1=O`, the outcome is reported as “inactive”. For `C[C@@H]1CCCCO[C@@H](CN(C)C(=O)Cc2ccccc2)[C@@H](C)CN([C@@H](C)CO)C(=O)c2cc(NC(=O)Nc3ccc(C(F)(F)F)cc3)ccc2O1`, the outcome was “inactive”. For `O=C(C[C@H]1CC[C@H]2[C@@H](COC[C@@H](O)CN2S(=O)(=O)c2ccccc2Cl)O1)N1CCC(Cc2ccccc2)CC1`, the outcome was “inactive”. For `C[C@@H]1CCCCO[C@@H](CN(C)C(=O)NC2CCCCC2)[C@H](C)CN([C@@H](C)CO)C(=O)c2cc(NC(=O)Nc3ccc(C(F)(F)F)cc3)ccc2O1`, the outcome was “inactive”. For `Cc1noc(C)c1NC(=O)Nc1cccc2c1O[C@H](CN(C)Cc1ccc(C(F)(F)F)cc1)[C@H](C)CN([C@@H](C)CO)C2=O`, the outcome was “inactive”. For `C[C@@H]1CN([C@H](C)CO)S(=O)(=O)c2ccc(C#Cc3cccc(F)c3)cc2O[C@@H]1CN(C)C(=O)NC1CCCCC1`, the outcome was “inactive”. In the case of `C[C@@H]1CN([C@@H](C)CO)C(=O)Cc2cc(NC(=O)Nc3ccc(C(F)(F)F)cc3)ccc2O[C@H]1CN(C)Cc1ccc(Cl)c(Cl)c1`, the outcome is reported as “inactive”. In the case of `C[C@H]1CN([C@@H](C)CO)C(=O)Cc2cc(NC(=O)Nc3ccc(C(F)(F)F)cc3)ccc2O[C@H]1CN(C)C(=O)Nc1ccc(C(F)(F)F)cc1`, the outcome is reported as “inactive”. With `C[C@@H]1CCCCO[C@@H](CN(C)C(=O)C2CCCCC2)[C@H](C)CN([C@H](C)CO)C(=O)c2cc(NC(=O)Nc3ccc(F)cc3)ccc2O1` the outcome was “inactive”.
